Compounds with a hit are over-represented: about 11% of the library has one in this group of screens.
HPGD inh = HPGD (human) dehydrogenase inhibition; purified HPGD, NADH fluorescence kinetic, PGE2 substrate; Potency, µM, usual class: inhibitors; 150,000 compounds, 4.3% hits; AID 894
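20 nM HPGD preincubated 15 min at room temperature with compound in 50 mM Tris-HCl pH 8, 0.01% Tween 20. Started with 1 mM NAD+ and 30 uM prostaglandin E2; NADH fluorescence (360/450 nm) read 5 times over 30-s intervals, last minus first.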
PNC assembly inh = blocks assembly of the perinucleolar compartment; PC3M PTB-GFP, PNC prevalence imaging, 16 h; hits give low values; AID 2417; activity change (PNC), negative = inhibition, % at 10 µM; 140,000 compounds, 3.1% hits;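 active means readout at or below -70, meaning at least 70% loss of cells showing the perinucleolar compartment, a nuclear body marking cancer cells; inconclusive means readout between -30 and a set limit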
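Compounds are pinned in duplicate onto adhered PC3M cells stably expressing GFP-tagged PTB and incubated 16 h at 37 C. Cells are then fixed, nuclei stained with Hoechst, and PNC-positive cells counted.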
ALDH1A1 inh = ALDH1A1 (human) enzyme inhibition. AID 1030. Potency, µM (doses to about 75.3 µM), usual class: inhibitors. Purified ALDH1A1, NADH fluorescence, propionaldehyde substrate. P00352. 220,000 compounds, 7.3% hits
Target sequence (P00352 whole entry, looked up): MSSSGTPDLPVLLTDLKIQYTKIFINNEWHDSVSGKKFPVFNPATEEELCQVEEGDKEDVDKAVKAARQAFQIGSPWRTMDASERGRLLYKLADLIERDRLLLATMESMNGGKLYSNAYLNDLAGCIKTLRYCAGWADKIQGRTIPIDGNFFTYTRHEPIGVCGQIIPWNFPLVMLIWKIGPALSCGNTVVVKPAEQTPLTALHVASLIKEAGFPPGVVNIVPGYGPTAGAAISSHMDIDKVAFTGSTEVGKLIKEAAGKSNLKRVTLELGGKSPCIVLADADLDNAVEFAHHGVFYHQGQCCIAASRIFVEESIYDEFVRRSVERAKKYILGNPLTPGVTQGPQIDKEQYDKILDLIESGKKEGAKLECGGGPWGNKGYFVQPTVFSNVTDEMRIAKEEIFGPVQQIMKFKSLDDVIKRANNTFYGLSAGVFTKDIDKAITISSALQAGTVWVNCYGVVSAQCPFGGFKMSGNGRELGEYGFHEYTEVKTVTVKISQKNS
Large screens that a line does not name were inactive. Unless noted, the call rests on the fitted dose curve; in most records, active means well fitted inhibition curve with a large enough effect (not every such curve was filed as active); inconclusive means small, poorly fitted or top-dose-only effect, or another doubt; inactive means no such curve, though single readings can be large or run the other way.

COc1ccccc1NC(CC(=O)c1ccccc1)C(=O)OCC(=O)c1ccc(Br)cc1 (configuration not stated)	ALDH1A1 inh inconclusive
C=C[C@@]1(C)CC(=O)[C@@]2(O)[C@@]3(C)[C@@H](O)CCC(C)(C)[C@@H]3[C@H](O)[C@H](OC(C)=O)[C@@]2(C)O1	none (no result: PNC assembly inh)
Cc1ccc(-c2n[nH]c(=S)n2/N=C/c2cccs2)cc1	HPGD inh 13µM, ALDH1A1 inh inconclusive
Cc1cc(C(F)(F)F)nn1Cc1n[nH]c(=S)n1Cc1ccccc1	HPGD inh inconclusive, PNC assembly inh -100
Clc1cccc(CN2CCN(c3nc4nonc4nc3NC3CC3)CC2)c1	none (no result: HPGD inh, PNC assembly inh)
COc1ccc(OC)c(NC(=O)c2ccno2)c1	none (no result: HPGD inh, PNC assembly inh)
CCCCc1n(CC(=O)c2ccc(Cl)cc2)c2ccccc2[n+]1C	none (no result: HPGD inh, PNC assembly inh)
O=C(CN1CCN(Cc2ccc3c(c2)OCO3)CC1)Nc1ccc2c(c1)OCCO2	PNC assembly inh inconclusive
Cc1c(C(=O)Nc2ccc(F)cc2)c2ccccn2c1CCc1ccncc1	HPGD inh inconclusive, ALDH1A1 inh inconclusive
CN1C(=O)CC(C(=O)O)SC1=Nc1cc(Cl)c(O)c(Cl)c1 (configuration not stated)	none
CCOc1ccc2c(c1)OC(c1ccccc1)(C(F)(F)F)NC2=O (configuration not stated)	none
CCCn1cc(SCC(=O)NCC2CCCO2)c2ccccc21 (configuration not stated)	HPGD inh inconclusive, ALDH1A1 inh inconclusive
CC1CN(C2CCN(S(=O)(=O)c3ccc(F)cc3)CC2)CC(C)O1 (configuration not stated)	ALDH1A1 inh 25µM
CCOC(=O)N1CCN(C(=O)c2sc3nc(-c4ccc(F)cc4)cn3c2C)CC1	none
COC(=O)C(NC(=O)c1ccco1)(Nc1cc(C)ccn1)C(F)(F)F (configuration not stated)	PNC assembly inh -100.0
Cc1ccccc1Nc1ncnc(N)n1	none (no result: HPGD inh, PNC assembly inh)
CCC1CSC(Nc2ccc(C(=O)/C=C/c3ccc(Br)cc3)cc2)=N1 (configuration not stated)	HPGD inh inconclusive, PNC assembly inh -102.9
COc1ccc(CCN2C(=O)CC(Cc3ccc(C)cc3)C2=O)cc1OC (configuration not stated)	none (no result: HPGD inh, PNC assembly inh)
O=[N+]([O-])c1cc(S(=O)(=O)N2CCCCCC2)ccc1Cl	none (no result: HPGD inh, PNC assembly inh)
COc1ccccc1-n1ccnc1SCC(=O)NCc1ccco1	none (no result: HPGD inh, PNC assembly inh)
CC1CCC/C(=N\NC(=S)NCc2ccccc2)C1 (configuration not stated)	ALDH1A1 inh inconclusive
CC(=O)c1ccc(Cc2ccccc2)cc1	none (no result: HPGD inh, PNC assembly inh)
COc1ccc(N=C2SC(CC(=O)Nc3ccc(F)cc3)C(=O)N2Cc2ccco2)cc1 (configuration not stated)	ALDH1A1 inh 3.5µM
COc1ccc(CCNC(=O)c2cc(C(C)C)on2)cc1OC	none
COC(=O)c1ccccc1NC(=O)CNc1cc(Cl)ccc1N1CCOCC1	ALDH1A1 inh 31.6µM
COc1ccccc1-c1cc(C(=O)NCc2cccs2)no1	HPGD inh 14µM, PNC assembly inh inconclusive, ALDH1A1 inh inconclusive
CC(Sc1ccccc1)C(=O)NN=C1CCCCCCC1 (configuration not stated)	none (no result: HPGD inh, PNC assembly inh)
CC/C(O)=C1\C(=O)CCCC1=NCc1nc2ccccc2[nH]1	none (no result: HPGD inh, PNC assembly inh)
Cn1nc(C(=O)NCc2ccco2)c2ccccc2c1=O	ALDH1A1 inh 13µM
COc1ccc(CCC(C)Nc2ccccc2F)cc1 (configuration not stated)	none
Cc1[nH][nH]c(=O)c1C(c1ccc(O)c([N+](=O)[O-])c1)c1c(C)[nH][nH]c1=O	ALDH1A1 inh inconclusive
CCOC(=O)Cc1csc(NS(=O)(=O)c2ccc(C(F)(F)F)cc2)n1	none (no result: HPGD inh, PNC assembly inh)
O=C(NCc1cccs1)c1cc2c(s1)CCCC2	HPGD inh inconclusive
O=Cc1ccc2noc(-c3ccc(Cl)cc3)c2c1	ALDH1A1 inh 22.4µM
C[N+](C)(N)CCC[N+](C)(C)N	none (no result: PNC assembly inh)
O=c1c2ccccc2nc(-c2ccc(Cl)c(Cl)c2)n1O	none
N#Cc1cccc(C(c2nnnn2C2CCCC2)N2CCC(Cc3ccccc3)CC2)c1 (configuration not stated)	PNC assembly inh -100
CCNC(=O)NC(=O)C(C)Oc1ccc(Br)cc1Br (configuration not stated)	none (no result: HPGD inh, PNC assembly inh)
Cc1cc(C(=O)COC(=O)c2cccn2C)c(C)n1Cc1ccco1	ALDH1A1 inh 25µM (no result: HPGD inh, PNC assembly inh)
CCC(C)[C@H](NC(=O)N1CCN(C)CC1)C(=O)OC (some centres not stated)	PNC assembly inh inconclusive
CCC1CCCCN1C(=O)COC(=O)c1n[nH]c2ccccc12 (configuration not stated)	none
CCCSC1=C(C#N)C(c2ccccc2C)CC(=O)N1 (configuration not stated)	HPGD inh inconclusive, ALDH1A1 inh inconclusive
Cc1cccc(-c2noc(CN(C(=O)c3c(-c4ccccc4Cl)noc3C)C(C)C)n2)c1	none
CCOC(=O)C1CCN(C(=O)c2ccc(Br)o2)CC1	ALDH1A1 inh 3.2µM
Cc1cc(Cl)cc(C)c1OCC(=O)O	PNC assembly inh inconclusive
Cc1occc1-c1n[nH]c(=S)n1CC(C)C	PNC assembly inh -93.5
COc1ccc(CCN(CC(=O)NC(C)(C)C)C(=O)Cn2nnc(-c3ccc(C)o3)n2)cc1OC	none (no result: HPGD inh, PNC assembly inh)
CCN(CC)CCCN1C(=O)C(=O)/C(=C(/O)c2ccc3c(c2)OCCO3)C1c1ccco1 (configuration not stated)	none
O=C1c2ccccc2S(=O)(=O)N1Cc1nc2ccccc2s1	none
CC(NC(=O)c1cccs1)c1nnc(SCc2ccc(Cl)cc2Cl)n1C (configuration not stated)	none
O=C(NN1C(=O)C2C3C=CC(O3)C2C1=O)c1cccc(Br)c1 (configuration not stated)	ALDH1A1 inh 28µM (no result: HPGD inh, PNC assembly inh)
N=C1S/C(=C\c2ccc(-c3ccccc3C(=O)O)o2)C(=O)N1c1ccc2c(c1)OCO2	ALDH1A1 inh 11µM (no result: HPGD inh, PNC assembly inh)
COCCCNC(=S)Nc1ccccc1[N+](=O)[O-]	ALDH1A1 inh 22.4µM (no result: HPGD inh, PNC assembly inh)
COc1cccc(-c2noc(N)c2C#N)c1	HPGD inh inconclusive
COc1ccccc1N1CCN(C(=O)c2ccc([N+](=O)[O-])s2)CC1	none (no result: HPGD inh)
c1csc(C(c2nnnn2C2CCCCC2)N2CCN(c3nc4ccccc4s3)CC2)c1 (configuration not stated)	PNC assembly inh inconclusive
O=C(NCc1ccccc1)c1ccc(-c2ccccc2F)o1	none
c1ccc(-c2cc(-c3cc(-c4ccccn4)[nH]n3)n[nH]2)nc1	none (no result: PNC assembly inh)
Cc1cccc(C)c1Nc1oc(-c2ccccc2)nc1-c1cccc2ccccc12	none (no result: PNC assembly inh)
CN(C)CCCN1C(=O)C(=O)/C(=C(/O)c2ccncc2)C1c1cccnc1 (configuration not stated)	none
CN(C)C(=O)c1ccc(-n2cccn2)nc1	none (no result: HPGD inh, PNC assembly inh)
O=C(c1cnccn1)N1CCC[C@@]2(CCN(c3cccc(-c4ccccc4)c3)C2)C1	none (no result: PNC assembly inh)
CC1CCCN(C(=O)CSc2nnc(-c3c[nH]c4ccccc34)o2)C1 (configuration not stated)	HPGD inh 16µM, PNC assembly inh inconclusive, ALDH1A1 inh 14µM
COc1ccc(-n2cnnc2SCC(=O)Nc2cc(S(=O)(=O)N3CCCCC3)ccc2C)cc1	none
COC(=O)c1c(CSc2ccc(Cl)cc2)noc1C(=O)NCc1ccco1	HPGD inh 22µM, ALDH1A1 inh inconclusive
COc1ccc(CNC(=O)CN(Cc2ccccc2)S(=O)(=O)c2ccc(Cl)cc2)cc1	ALDH1A1 inh inconclusive
Cc1ccc(-c2[nH]c3ccccc3c2C(C[N+](=O)[O-])c2ccco2)cc1 (configuration not stated)	ALDH1A1 inh 28.2µM
CCCNC(=O)c1c(C)cc(=O)oc1C	PNC assembly inh inconclusive
CCOc1ccc(C(=O)Nc2ccc3c(c2)OCO3)cc1OCC	PNC assembly inh inconclusive
O=C(O)CCC(O)=C1S(=O)(=O)OCCOS1(=O)=O	none (no result: PNC assembly inh)

High-throughput results (PubChem)
